Whole data set: some 33,000 sequences, median “E-score (-0.5 to 0.5)” near -0.011, cut for the highest 2% near 0.28. The full list was thinned out, with the highest values kept by preference.
Molecular target: T1, Gcr1 (UniProt P07261)
T1 sequence: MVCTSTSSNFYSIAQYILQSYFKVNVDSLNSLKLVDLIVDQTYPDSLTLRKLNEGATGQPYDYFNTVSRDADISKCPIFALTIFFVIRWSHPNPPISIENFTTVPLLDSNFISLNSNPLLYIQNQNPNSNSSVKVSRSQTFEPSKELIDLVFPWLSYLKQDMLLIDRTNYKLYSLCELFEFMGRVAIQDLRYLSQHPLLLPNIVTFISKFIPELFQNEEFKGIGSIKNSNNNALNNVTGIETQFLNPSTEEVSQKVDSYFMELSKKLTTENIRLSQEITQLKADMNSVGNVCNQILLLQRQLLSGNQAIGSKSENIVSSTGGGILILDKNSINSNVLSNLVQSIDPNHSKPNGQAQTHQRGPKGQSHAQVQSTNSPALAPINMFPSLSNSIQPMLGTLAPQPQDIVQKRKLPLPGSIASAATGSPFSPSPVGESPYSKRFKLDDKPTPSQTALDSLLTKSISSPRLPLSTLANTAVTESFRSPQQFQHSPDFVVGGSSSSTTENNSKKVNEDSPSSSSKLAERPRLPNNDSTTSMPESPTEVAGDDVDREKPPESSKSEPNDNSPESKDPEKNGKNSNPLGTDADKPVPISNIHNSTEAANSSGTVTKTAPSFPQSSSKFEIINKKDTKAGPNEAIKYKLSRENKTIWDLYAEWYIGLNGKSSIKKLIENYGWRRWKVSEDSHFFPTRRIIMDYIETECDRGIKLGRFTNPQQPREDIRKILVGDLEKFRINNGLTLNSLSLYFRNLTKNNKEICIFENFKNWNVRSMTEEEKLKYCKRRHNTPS
Experiment: PBM E-score (8-mer binding enrichment) (E-score (-0.5 to 0.5)); higher = stronger / more preferred TF binding
Conditions: protein concentration: 100 nM; construct: GST-full length
How it was run: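 Full-length yeast transcription factors or their DNA-binding domains, GST-tagged and expressed with PURExpress, were applied at about 100-200 nM to universal all-10-mer Agilent arrays. These arrays had been made double-stranded by primer extension on fresh or once-stripped slides. Detection used fluorescent anti-GST, normalisation used masliner, and E-scores for ungapped eight-base words pooled with reverse complements came from the Universal PBM Analysis Suite.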

Sequence	PBM E-score
GAGCATCA	-0.0695
ACGAAGCG	0.0293
CGCAGCTA	0.34
TACCAGAA	0.34
CACCAAGG	0.0974
GAGCTGCC	0.187
CCCGGGTA	-0.031
ATACTGCA	0.0345
CCGCTTCC	0.346
AAATAGGA	0.335
CTAATTTC	0.189
CATTTGGC	-0.0265
CCGGCGCA	-0.0778
TGTTCCAA	0.112
AACTACTG	-0.0124
AACATCCG	0.164
CTGTGGGC	0.0855
AATTTACG	0.0625
GATGCCCA	0.378
CACCACCG	-0.0609
CAGCTGCA	-0.0536
ATTCCAAA	0.307
CACTAACG	0.00491
AGACGCCG	0.421

Sequence	PBM E-score
AGGGGAAC	-0.00862
ATCAGGAG	0.0606
GACCAGAA	0.131
CGCTTCCC	0.273
GGCATTTA	-0.124
CACCACTA	0.298
AGTCTCCA	0.0915
GCGCTGCC	0.0863
TCCGGAAA	0.172
TGCTCCCA	-0.0935
CAACCAAC	-0.102
CCTACTAC	-0.0926
TTAACCAA	-0.0373
ACTTCTCG	-0.0046
CAAGCCCC	-0.18
AATGGCGC	0.253
AGATCAGA	-0.0273
AGGCGCGC	0.16
CCTGTATC	0.324
CCTGAGAG	-0.131
GCATCTAA	0.303
CTGATGCC	-0.0173
CTCTGCAC	-0.0576
CTCCAATA	0.075

Sequence	PBM E-score
AATTCCAT	0.191
AGCACCAG	0.156
GATGCTGA	0.312
ATATGCGA	0.0152
GCGGAACC	0.341
AGGGATTG	0.0467
CCTCAGAC	-0.19
AGCTCTAA	-0.108
CCGGAACC	0.325
CGGCGTCA	0.0965
ATGGAATG	-0.00503
ACATTGCT	0.0699
CAACCAAA	0.313
ATTTATGC	0.0089
GTAAAGAC	-0.129
AAACTGGT	0.178
CACGGAAC	0.0756
GCTTCTAC	0.301
AGTCCCGG	0.108
ACAGCCGC	-0.0946
TACCGTGA	0.0127
GTGTATAA	-0.0442
GCTAGCAC	-0.0767
ATTCCTGG	0.165

Sequence	PBM E-score
AGCGAGCA	-0.108
ACTACGGG	0.00638
GATAACAC	-0.12
CTGGATCC	0.346
CAGGCGCC	0.361
GTGGTAGA	-0.166
GTACTGGA	0.235
GAATTCCC	0.116
ATACGTAT	0.284
GGCATCAA	0.0535
ATTGGGTG	0.085
CCAGCGTA	-0.178
AAGATGCG	0.198
ACTGTCTC	-0.0499
CTTCCGGA	0.347
CATTTTAA	0.252
ACTCTAAT	-0.029
GCGCTTCC	0.348
ACAAGATA	0.102
CATCCAAC	-0.0403
GCGCACCC	-0.0278
ATTAGACC	-0.13
ACTGGATA	0.108
AATTAGGC	0.327

Sequence	PBM E-score
AATGGGAT	0.28
GGAATTCC	0.426
ATCCGACA	-0.019
AGCATTCG	-0.235
GGCAGCCA	0.422
AGAGGAAA	-0.0469
GCAGAAGC	0.0881
ATTGCTAC	0.11
ATTTAGGG	0.196
GCAACCAA	0.302
CGACGCTA	0.0406
ACTCTTCC	-0.211
CGACCCAC	-0.0741
AAGAGGGG	0.0114
AAAGGAAG	0.361
AGGGATAT	-0.234
ACAGCTTG	-0.199
AGGGAGCA	-0.171
CCGATGAC	-0.0977
CGACTCGA	-0.0795
CGAACCAC	0.0103
ACAAGAAT	0.252
CAAGACAC	0.0836
ATTTCGGA	0.285

Sequence	PBM E-score
ACACCAGC	-0.126
ACGGGAAG	0.112
CGTGGAAC	-0.113
CGCGCCCC	0.243
AGTTTCAT	0.116
GGAGCCCC	0.265
TCGTCTAA	0.112
ATTATCCG	0.00436
AGCACCCT	0.277
GAAGCTAC	0.323
CGGCATCC	0.444
CGTCCAGA	0.233
AGTGCTCC	-0.116
ACGTATAA	0.132
GTCCGTAA	0.215
ACGCATCG	-0.00937
ATAGTAGC	0.286
CAGGACGA	-0.145
ACATCCAG	0.251
GTGCTACA	-0.119
CAGGAATG	0.115
ATCTAGAT	0.0364
CCACTACG	0.323
AAGCTCCG	0.00534

Sequence	PBM E-score
CTATCCCA	-0.0348
GAATGGAA	0.225
GACGCTGC	0.332
AGTGGATG	0.394
TCCATAGA	0.203
CTAGTGTA	0.127
TCACTGGA	0.219
GTCCGAAA	0.212
GCCGGCGC	0.0181
CTCCGCAA	0.0291
CATGCTGA	-0.229
TCCACTAA	0.418
ATGATACG	0.107
AGTGGCTA	-0.0284
GACTTCCC	0.127
TCATCTAA	-0.0664
AAGCGTCG	0.0188
ACTGCAAG	-0.185
ACGAGCAC	-0.0665
CACTTGAG	0.00447
AGGAAGAG	-0.0854
GGACTGGA	-0.0243
CGTGGGGA	0.0446
AAAGTAAT	0.154

Sequence	PBM E-score
ATCCGGAA	0.26
ACGGCGCT	-0.00448
CTGGCTTC	0.362
AGTCTACG	-0.0187
CCACAAAA	0.282
AGGCGTAA	0.0474
GAAGTAAA	-0.0223
AGATCCAC	0.183
AGCATCTG	0.115
CCGGAACG	-0.0389
AAGGCGAA	-0.0278
CAGCAGCC	0.359
AGTGCGCG	-0.037
CTCCGCGA	0.0908
AGTAGCAA	0.111
CAATAGCG	0.025
AGGGACCC	-0.0366
AGATCCCC	0.156
GACACCCC	-0.0371
GCAGGCGA	-0.0907
GAGCATAC	-0.155
ACCTATAT	0.194
ACCCAGGT	0.0419
